Measurements taken from ChEMBL document CHEMBL5606458, “ASAP - ZIKV NS2B-NS3 protease fluorescence single point” (2024).
Screen size: about 2,700 compounds; about 160 (5.9%) showed an effect of 50% or more. Shown is part of a subset that was picked to be rich in strong results.

Molecular target: Nonstructural protein 3 (Zika virus) (UniProt A0A024AXB9)
Sequence (A0A024AXB9 as listed by the source): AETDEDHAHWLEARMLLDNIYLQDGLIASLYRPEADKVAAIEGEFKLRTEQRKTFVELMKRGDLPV

Cc1ccc(CNC(=O)c2cc(Cl)ccc2NS(=O)(=O)c2ccc(Oc3ccccc3Cl)cc2)s1
inhibition (PRVABC59, Concentration 49.5 uM, Number of replicates 2.0, Standard deviation 0.2822395742136887 %): 41.1% | inhibition (PRVABC59, Concentration 99.01 uM, Number of replicates 2.0, Standard deviation 0.310134718781715 %): 25.2% | inhibition (PRVABC59, Concentration 198.0 uM, Number of replicates 2.0, Standard deviation 2.1364830937799217 %): -9.71%

O=C(NCC1CC1)c1cc(Cl)ccc1NS(=O)(=O)c1ccc(Oc2ccccc2Cl)cc1
inhibition (PRVABC59, Concentration 49.5 uM, Number of replicates 2.0, Standard deviation 1.3484995448740613 %): 43% | inhibition (PRVABC59, Concentration 99.01 uM, Number of replicates 2.0, Standard deviation 16.06152873020096 %): 40.6% | inhibition (PRVABC59, Concentration 198.0 uM, Number of replicates 2.0, Standard deviation 0.4375207024201935 %): 45.6%

NCc1cccc(NC(=O)[C@@H](Cc2c[nH]c3ccccc23)NC(=O)OCc2ccccc2)c1
inhibition (PRVABC59, Concentration 49.5 uM, Number of replicates 2.0, Standard deviation 3.967037724259516 %): 6.59% | inhibition (PRVABC59, Concentration 99.01 uM, Number of replicates 2.0, Standard deviation 5.155513103183051 %): 30% | inhibition (PRVABC59, Concentration 198.0 uM, Number of replicates 2.0, Standard deviation 1.4247172313715861 %): 61.6%

CCn1ccnc(N[C@@H](Cc2c[nH]c3ccccc23)C(N)=O)c1=O
inhibition (PRVABC59, Concentration 49.5 uM, Number of replicates 2.0, Standard deviation 1.4026673489298387 %): 18.1% | inhibition (PRVABC59, Concentration 99.01 uM, Number of replicates 2.0, Standard deviation 0.19191044848514063 %): 31.5% | inhibition (PRVABC59, Concentration 198.0 uM, Number of replicates 2.0, Standard deviation 0.4743186100928729 %): 43.7%

NCc1cccc(NC(=O)[C@@H](NC(=O)OCc2ccccc2)C(C2CCC2)C2CCC2)c1
inhibition (PRVABC59, Concentration 49.5 uM, Number of replicates 2.0, Standard deviation 1.6304646588102472 %): 8.82% | inhibition (PRVABC59, Concentration 99.01 uM, Number of replicates 2.0, Standard deviation 1.5618151976061267 %): 76.8% | inhibition (PRVABC59, Concentration 198.0 uM, Number of replicates 2.0, Standard deviation 0.10609407012035098 %): 99.1%

NCc1cccc(NC(=O)[C@@H](NC(=O)OCc2ccccc2)C2CCCCC2)c1
inhibition (PRVABC59, Concentration 49.5 uM, Number of replicates 2.0, Standard deviation 3.670746053577507 %): 0.383% | inhibition (PRVABC59, Concentration 99.01 uM, Number of replicates 2.0, Standard deviation 4.852210894307134 %): 19.8% | inhibition (PRVABC59, Concentration 198.0 uM, Number of replicates 2.0, Standard deviation 0.07712401232790286 %): 99.4%

NCc1cccc(NC(=O)c2cccc(NC(=O)OCc3ccccc3)n2)c1
inhibition (PRVABC59, Concentration 49.5 uM, Number of replicates 2.0, Standard deviation 2.909357334669415 %): 5.59% | inhibition (PRVABC59, Concentration 99.01 uM, Number of replicates 2.0, Standard deviation 2.139765153167162 %): 18.9% | inhibition (PRVABC59, Concentration 198.0 uM, Number of replicates 2.0, Standard deviation 5.981167842462736 %): 37.7%

NCc1cccc(NC(=O)[C@H]2CCCN(C(=O)OCc3ccccc3)C2)c1
inhibition (PRVABC59, Concentration 49.5 uM, Number of replicates 2.0, Standard deviation 2.781365363643047 %): 3.4% | inhibition (PRVABC59, Concentration 99.01 uM, Number of replicates 2.0, Standard deviation 2.023258788415892 %): 8.89% | inhibition (PRVABC59, Concentration 198.0 uM, Number of replicates 2.0, Standard deviation 2.4646681276670943 %): 18.5%

NCc1cccc(NC(=O)[C@H]2COC3(CCOCC3)N2C(=O)OCc2ccccc2)c1
inhibition (PRVABC59, Concentration 49.5 uM, Number of replicates 2.0, Standard deviation 0.9938813563000084 %): 5.38% | inhibition (PRVABC59, Concentration 99.01 uM, Number of replicates 2.0, Standard deviation 1.914429893589366 %): 19% | inhibition (PRVABC59, Concentration 198.0 uM, Number of replicates 2.0, Standard deviation 1.323095447640423 %): 40.3%

NCc1cccc(NC(=O)[C@H]2Cc3ccccc3N2C(=O)OCc2ccccc2)c1
inhibition (PRVABC59, Concentration 49.5 uM, Number of replicates 2.0, Standard deviation 1.3458327451813832 %): -2.12% | inhibition (PRVABC59, Concentration 99.01 uM, Number of replicates 2.0, Standard deviation 2.0252321038631718 %): 4.14% | inhibition (PRVABC59, Concentration 198.0 uM, Number of replicates 2.0, Standard deviation 4.242354762898987 %): 47.3%
